PubChem BioAssay (EPA / NIEHS)
The source made the active and inactive calls. Rule for the calls: active = hit-call score of the fitted dose curve at least 0.9, where 1 is the maximum; inactive = score below 0.9.

Experiments:
[1] = read-out: Monokine induced gamma interferon (MIG), CXCL9 (gene 4283); assay: BSK_hDFCGF_MIG: BioMAP Diversity Plus: hDFCGF Assay for Monokine induced gamma interferon (MIG) Biomarker Activity (AID 2283063); conditions: primary human foreskin fibroblasts; actives raise or lower the signal
In short: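 ELISA read-out of MIG from primary human dermal fibroblasts 24 h post-dosing. Gain or loss of signal fitted bidirectionally, DMSO as baseline.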

[2] = read-out: Vascular cell adhesion molecule 1 (VCAM1), VCAM1 (gene 7412); assay: BSK_hDFCGF_VCAM1: BioMAP Diversity Plus: hDFCGF Assay for Vascular cell adhesion molecule 1 (VCAM1) Biomarker Activity (AID 2283065); conditions: primary human foreskin fibroblasts; actives raise or lower the signal;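 for AC50: VCAM-1 protein level quantified by ELISA after 24 h chemical exposure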
In short: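 Primary human foreskin fibroblasts (hDFCGF system) were dosed with chemical and VCAM-1 was measured by ELISA 24 h later. Bidirectional curve fitting used DMSO as negative control and activity baseline.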

[3] = read-out: Plasminogen activator inhibitor-1 (PAI1), SERPINE1 (gene 5054); assay: BSK_hDFCGF_PAI1: BioMAP Diversity Plus: hDFCGF Assay for Plasminogen activator inhibitor-1 (PAI1) Biomarker Activity (AID 2283066); conditions: primary human foreskin fibroblasts; actives raise or lower the signal
In short: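 Human foreskin fibroblasts in the hDFCGF system were dosed with compound for 24 h; PAI-1 was quantified by ELISA. Bidirectional curve fitting used DMSO as negative control and baseline.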

[4] = read-out: Interferon-gamma inducible Protein 10 (IP10), CXCL10 (gene 3627); assay: BSK_KF3CT_IP10: BioMAP Diversity Plus: KF3CT Assay for Interferon-gamma inducible Protein 10 (IP10) Biomarker Activity (AID 2283068); conditions: primary human keratinocytes with fibroblasts; actives raise or lower the signal
In short: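 ELISA read-out of IP-10 after 24 h chemical dosing of human skin primary co-culture (keratinocytes, foreskin fibroblasts). Gain or loss of signal relative to DMSO, bidirectional curve fit.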

[5] = BSK_KF3CT_SRB: Viability Assessment in the BioMAP Diversity Plus: KF3CT Assay (AID 2283069); conditions: primary human keratinocytes with fibroblasts;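 note: total protein by sulforhodamine B staining as a cytotoxicity measure; read 24 h after compound addition; fitted for both signal gain and loss against DMSO baseline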
In short: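 Keratinocytes co-cultured with foreskin fibroblasts (human primary); chemical added, 24 h; fix 10% TCA, stain 0.1% SRB, A560. Bidirectional fit vs DMSO.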

[6] = read-out: Interleukin-1 alpha (IL1a), IL1A (gene 3552); assay: BSK_KF3CT_IL1a: BioMAP Diversity Plus: KF3CT Assay for Interleukin-1 alpha (IL1a) Biomarker Activity (AID 2283070); conditions: primary human keratinocytes with fibroblasts; actives raise or lower the signal
In short: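 Chemicals were dosed onto co-cultured human keratinocytes and foreskin fibroblasts, IL-1a was quantified by ELISA at 24 h, and activity was fitted in both directions relative to DMSO controls.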

[7] = read-out: TIMP metallopeptidase inhibitor 2 (TIMP2), TIMP2 (gene 7077); assay: BSK_KF3CT_TIMP2: BioMAP Diversity Plus: KF3CT Assay for TIMP metallopeptidase inhibitor 2 (TIMP2) Biomarker Activity (AID 2283071); conditions: primary human keratinocytes with fibroblasts; actives raise or lower the signal
In short: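 Human primary keratinocyte/foreskin fibroblast co-culture dosed with chemical and sampled at 24 h. TIMP-2 levels quantified by ELISA; bidirectional fitting against DMSO negative control as baseline.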

[8] = read-out: Transforming growth factor beta 1 (TGFb1), TGFB1 (gene 7040); assay: BSK_KF3CT_TGFb1: BioMAP Diversity Plus: KF3CT Assay for Transforming growth factor beta 1 (TGFb1) Biomarker Activity (AID 2283072); conditions: primary human keratinocytes with fibroblasts; actives raise or lower the signal
In short: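 Human keratinocyte plus foreskin fibroblast primary co-culture, dosed with chemical for 24 h. TGF-b1 quantified by ELISA. Activity fitted bidirectionally against DMSO negative control as baseline.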

[9] = read-out: Matrix Metallopeptidase 9 (MMP9), MMP9 (gene 4318); assay: BSK_KF3CT_MMP9: BioMAP Diversity Plus: KF3CT Assay for Matrix Metallopeptidase 9 (MMP9) Biomarker Activity (AID 2283074); conditions: primary human keratinocytes with fibroblasts; actives raise or lower the signal;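 for AC50: MMP9 protein level quantified by ELISA in the co-culture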
In short: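 Human keratinocyte/foreskin fibroblast co-culture; compound added; 24 h; MMP-9 by ELISA; bidirectional fit vs DMSO baseline.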

[10] = read-out: urokinase plasminogen activator (uPA), PLAU (gene 5328); assay: BSK_KF3CT_uPA: BioMAP Diversity Plus: KF3CT Assay for urokinase plasminogen activator (uPA) Biomarker Activity (AID 2283075); conditions: primary human keratinocytes with fibroblasts; actives raise or lower the signal
In short: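 ELISA readout of uPA, analyzed for signal gain or loss relative to DMSO, from a human primary keratinocyte–foreskin fibroblast co-culture measured 24 h after chemical treatment.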

CD40, CD40 (gene 958) = assay: BSK_LPS_CD40: BioMAP Diversity Plus: LPS Assay for CD40 Biomarker Activity (AID 2283076); conditions: primary human HUVEC with PBMC; actives raise or lower the signal
In short: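 Primary human umbilical vein endothelial cells co-cultured with peripheral blood mononuclear cells, LPS-stimulated, were dosed with chemical and read 24 h later. CD40 levels were measured by ELISA and fitted bidirectionally against DMSO as negative control and baseline.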

[11] = read-out: E-selectin (Homo sapiens) (UniProt P16581); assay: BSK_LPS_Eselectin: BioMAP Diversity Plus: LPS Assay for Eselectin Biomarker Activity (AID 2283077); conditions: primary human HUVEC with PBMC; actives raise or lower the signal
In short: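 Human umbilical vein endothelial cells co-cultured with peripheral blood mononuclear cells under LPS stimulation; E-selectin measured by ELISA 24 h after chemical dosing. Activity fitted bidirectionally against DMSO as negative control and baseline.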

[12] = read-out: Interleukin-8 (IL8), CXCL8 (gene 3576); assay: BSK_LPS_IL8: BioMAP Diversity Plus: LPS Assay for Interleukin-8 (IL8) Biomarker Activity (AID 2283078); conditions: primary human HUVEC with PBMC; actives raise or lower the signal
In short: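 Human umbilical vein endothelial cells co-cultured with PBMC were stimulated with LPS; IL-8 levels were measured by ELISA 24 h after chemical dosing. Activity was fitted bidirectionally against DMSO as negative control and baseline.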

[13] = read-out: Monocyte Chemoattractant Protein-1 (MCP1), CCL2 (gene 6347); assay: BSK_LPS_MCP1: BioMAP Diversity Plus: LPS Assay for Monocyte Chemoattractant Protein-1 (MCP1) Biomarker Activity (AID 2283081); conditions: primary human HUVEC with PBMC; actives raise or lower the signal;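 for AC50: secreted MCP-1 protein quantified by ELISA in culture supernatant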
In short: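 HUVEC plus PBMC co-culture (human primary cells, LPS system) exposed to test chemical for 24 h; MCP-1 measured by ELISA. Bidirectional curve fitting against DMSO baseline; parallel SRB total-protein staining flags overt cytotoxicity.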

[14] = BSK_LPS_PGE2: BioMAP Diversity Plus: LPS Assay for Prostaglandin E2 (PGE2) Biomarker Activity (AID 2283082); conditions: primary human HUVEC with PBMC; actives raise or lower the signal;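 for AC50: secreted prostaglandin E2 measured by ELISA in LPS-stimulated co-culture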
In short: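 HUVEC plus PBMC co-culture stimulated with LPS; secreted PGE2 quantified by ELISA 24 h after chemical dosing. Activity fitted bidirectionally against DMSO as negative control and baseline; parallel SRB total-protein staining served as cytotoxicity check.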

[15] = read-out: Matrix Metallopeptidase 1 (MMP1), MMP1 (gene 4312); assay: BSK_hDFCGF_MMP1: BioMAP Diversity Plus: hDFCGF Assay for Matrix Metallopeptidase 1 (MMP1) Biomarker Activity (AID 2283064); conditions: primary human foreskin fibroblasts; actives raise or lower the signal
In short: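 hDFCGF primary fibroblasts (human foreskin); chemical added; 24 h; MMP1 by ELISA; bidirectional fit vs DMSO.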

[16] = BSK_LPS_SRB: Viability Assessment in the BioMAP Diversity Plus: LPS Assay (AID 2283079); conditions: primary human HUVEC with PBMC;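 note: total protein by sulforhodamine B absorbance as a cytotoxicity measure; measured one day after compound addition; fitted in both directions against DMSO so loss or gain of signal counts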
In short: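 Human umbilical vein endothelial cells co-cultured with PBMC (LPS system) were dosed for 24 h. Total protein was stained with 0.1% sulforhodamine B after 10% TCA fixation, read at 560 nm, and fitted bidirectionally against DMSO baseline.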

[17] = read-out: C-C motif chemokine 2 (Homo sapiens) (UniProt P13500); assay: BSK_KF3CT_MCP1: BioMAP Diversity Plus: KF3CT Assay for Monocyte Chemoattractant Protein 1 (MCP1/CCL2) Biomarker Activity (AID 2283073); conditions: primary human keratinocytes with fibroblasts; actives raise or lower the signal
In short: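 Human keratinocyte plus foreskin fibroblast primary co-culture exposed to chemical for 24 h. MCP-1 levels measured by ELISA. Bidirectional curve fitting relative to DMSO negative control as baseline.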

[18] = read-out: Interleukin-1 alpha (IL1a), IL1A (gene 3552); assay: BSK_LPS_IL1a: BioMAP Diversity Plus: LPS Assay for Interleukin-1 alpha (IL1a) Biomarker Activity (AID 2283080); conditions: primary human HUVEC with PBMC; actives raise or lower the signal
In short: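 Human umbilical vein endothelial cells co-cultured with peripheral blood mononuclear cells were LPS-stimulated and exposed to test chemicals for 24 h. IL-1 alpha was quantified by ELISA, with bidirectional curve fitting against DMSO as the negative control and baseline.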

Measured: AC50

Chain of E-selectin (Homo sapiens) (P16581 whole entry, looked up): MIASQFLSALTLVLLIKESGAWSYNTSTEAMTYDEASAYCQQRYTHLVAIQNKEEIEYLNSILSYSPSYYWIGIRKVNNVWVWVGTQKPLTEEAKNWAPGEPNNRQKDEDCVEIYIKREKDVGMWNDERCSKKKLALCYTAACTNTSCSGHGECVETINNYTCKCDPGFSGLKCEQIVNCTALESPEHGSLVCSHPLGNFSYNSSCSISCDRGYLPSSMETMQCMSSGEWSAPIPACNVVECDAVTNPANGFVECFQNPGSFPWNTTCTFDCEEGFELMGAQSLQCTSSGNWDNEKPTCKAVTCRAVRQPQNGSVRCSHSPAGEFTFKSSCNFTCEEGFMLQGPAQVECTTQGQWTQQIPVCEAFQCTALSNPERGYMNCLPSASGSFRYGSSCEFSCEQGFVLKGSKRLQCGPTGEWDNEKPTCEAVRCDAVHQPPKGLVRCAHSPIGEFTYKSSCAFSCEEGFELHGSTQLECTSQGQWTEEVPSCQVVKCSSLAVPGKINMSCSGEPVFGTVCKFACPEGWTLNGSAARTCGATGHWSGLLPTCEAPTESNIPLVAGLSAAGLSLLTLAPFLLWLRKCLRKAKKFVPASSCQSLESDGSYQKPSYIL

CC1=C(/C=C/C(C)=C/C=C/C(C)=C/C(=O)O)C(C)(C)CCC1
inactive: [12] | [13]
active: [1] 31.8 µM | [2] 18.5 µM | [3] 20 µM | [4] 25.6 µM | [5] 32.8 µM | [6] 33.6 µM | [7] 32.3 µM | [8] 30.1 µM | [9] 32.6 µM | [10] 31.2 µM | CD40, CD40 (gene 958) 4.45 µM | [11] 6.18 µM | [14] 0.918 µM

O=[N+]([O-])c1ccc(O)cc1
not listed: [8] | [17] | [18]
inactive: all other assays above

OC1CCC(C2CCCCC2)CC1 (stereo not given)
not listed: [16]
inactive: all other assays above

CCCCCCCCCCCCN1CCCC1=O
active: [1] 39 µM | [15] 34.8 µM | [2] 33 µM | [3] 30.6 µM | [4] 35.5 µM | [5] 33.4 µM | [6] 35.2 µM | [7] 31.3 µM | [8] 34.2 µM | [17] 34.3 µM | [9] 35 µM | [10] 36.7 µM | CD40, CD40 (gene 958) 32.2 µM | [11] 33.8 µM | [12] 31.3 µM | [13] 32.9 µM
inactive: [14]

CCN(CC)CCNc1ccc(CNC=O)c2sc3ccc(OC)cc3c(=O)c12
active: [1] 34.2 µM | [15] 10.7 µM | [2] 32.4 µM | [3] 11 µM | [4] 30.8 µM | [5] 26.4 µM | [6] 22.3 µM | [7] 25 µM | [9] 17.5 µM | [10] 25.8 µM | CD40, CD40 (gene 958) 35.4 µM | [11] 13.1 µM | [12] 11.2 µM | [13] 20 µM | [14] 4.06 µM

ClC1=C(Cl)C(Cl)(Cl)C(Cl)=C1Cl
active: [1] 13.6 µM | [15] 13.9 µM | [2] 6.75 µM | [3] 8.9 µM | [4] 8.82 µM | [5] 7.42 µM | [6] 7.98 µM | [7] 11.8 µM | [9] 9.06 µM | [10] 10.7 µM | CD40, CD40 (gene 958) 10.2 µM | [11] 11.9 µM | [12] 13.9 µM | [13] 12.3 µM | [14] 11.6 µM

CC(C)(C)c1cc(C(C)(C)C)c(O)c(C(C)(C)C)c1
active: [1] 33.5 µM | [15] 33.1 µM | [2] 31.5 µM | [3] 32.2 µM | [4] 32.8 µM | [9] 36.2 µM
not listed: [16] | [17] | [18]
inactive: all other assays above

CCCCCCCCCCCCCC[N+](C)(C)C
inactive: [14]
active: [1] 7.37 µM | [15] 9.7 µM | [2] 4.06 µM | [3] 2.85 µM | [4] 4.81 µM | [5] 5.24 µM | [6] 3.96 µM | [7] 5.45 µM | [17] 8.89 µM | [9] 3.52 µM | [10] 4.33 µM | CD40, CD40 (gene 958) 4.57 µM | [11] 10 µM | [12] 10.9 µM | [13] 5.01 µM

CC(C)(C)CC(C)(C)c1ccc(O)c(-n2nc3ccccc3n2)c1
active: [1] 7.74 µM | [2] 15.8 µM | [3] 11.3 µM | [9] 16.6 µM
not listed: [8]
inactive: all other assays above

Cc1oc(-c2ccccc2)nc1CCOc1ccc(C[C@H](Nc2ccccc2C(=O)c2ccccc2)C(=O)O)cc1
active: [1] 6.07 µM | [15] 2.05 µM | [2] 3.61 µM | [3] 2.79 µM | [4] 2.86 µM | [5] 4.3 µM | [6] 8.87 µM | [7] 9.85 µM | [8] 7.38 µM | [9] 6.66 µM | [10] 7.7 µM | CD40, CD40 (gene 958) 30.2 µM | [11] 30.8 µM | [12] 29.1 µM | [13] 16.1 µM | [14] 8.83 µM

CCCCC(CC)COC(=O)CCCCC(=O)OCC(CC)CCCC (stereo not given)
not listed: [8] | [17] | [18]
inactive: all other assays above

CCCCCCCCCCCCc1ccccc1S(=O)(=O)O
inactive: CD40, CD40 (gene 958) | [11] | [12] | [13] | [14]
active: [1] 11.7 µM | [15] 7.55 µM | [2] 11.6 µM | [3] 6.87 µM | [4] 13 µM | [5] 12.8 µM | [6] 29.9 µM | [7] 13.3 µM | [8] 12.4 µM | [9] 12 µM | [10] 28 µM

O=C(OCCOCCOC(=O)c1ccccc1)c1ccccc1
not listed: [8] | [16] | [17]
inactive: all other assays above
